Rows were chosen to be rich in hits. Some 9.2% of all compounds tested hit in one or more screens of this group.
SMN2 splice up – enhancers of SMN2 splice variant expression; Potency, µM (highest dose often 46.1 µM), inactives show top-dose activity change, positive = activation, most hits filed as activators; actives 2.8% (n = 210,000); AID 1458; HEK293 SMN2-luciferase splicing reporter, luminescence, 30-36 h; further: % of control where 0% means no effect; nearly all actives have a fitted effect of over 55% in size
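qHTS luciferase splicing reporter: luminescence rises when SMN2 exon 7 is included in transfected HEK293 cells. Compound exposure lasted 30-36 h at 37C, with 4.5 mM final sodium butyrate as control, followed by a ONE-Glo read.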
ELG1 genotox – genotoxicity induction in ELG1-luciferase HEK293T cells; HEK293T ELG1-luciferase reporter, luminescence, 16 h; Potency, µM (doses to about 46 µM), for the others: top-dose activity change, positive = activation, actives largely listed as activators; actives 1.3% (n = 330,000); further: % of control where 0% means no effect; nearly all actives have a fitted effect of over 60% in size
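HEK293T cells expressing luciferase-tagged ELG1 were treated with compound or DMSO for 16 hr at 37°C. Luciferase activity was then read after 30 min with ONE-Glo at room temperature; rising signal flags genetic stress.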
Rab9 promoter act – activates the Rab9 promoter; Huh7 Rab9 promoter-luciferase reporter, luminescence, 24 h; Potency, µM (series often up to 9.22 µM), inactives show top-dose activation, negative = inhibition, hits mostly activators; actives 2.8% (n = 320,000); AID 485297; further: % of control where 0% means no effect; nearly all actives have a fitted effect of over 60% in size
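Rab9 promoter-driven luciferase in stably transfected Huh7 cells; 1500 cells/well rested 2 h, exposed to compound in DMSO for 24 h at 37 °C, 5% CO2. Luminescence read 10 min after adding luciferase reagent at ambient temperature.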
ELG1 repair inh – blocks ELG1-dependent DNA repair in HEK293T cells. HEK293T ELG1-luciferase reporter, luminescence, 16 h; DNA damage induced by 5-fluorouridine. Potency, µM (titrated, usually from 46.1 µM), without a hit: at the highest dose activity change, negative = inhibition, most hits filed as inhibitors. actives 2.3% (n = 330,000). AID 504467; further: on the % scale 0 is the no-effect control and ±100 the full control effect; nearly all actives have a fitted effect of over 55% in size
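In this reporter screen, reduction of luminescence relative to DMSO vehicle indicated activity. Compounds and 5-fluorouridine were added together to 2,000 cells per well, incubated for 16 hr at 37 °C, then developed with ONE-Glo.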
FLuc counter – counter-screen for miR-21 project: firefly luciferase inhibitors or activators; Potency, µM (top dose mostly 57.5 µM), inactives show at the top dose activity change, negative = inhibition, hits mostly inhibitors; purified FLuc, Km substrates, luminescence inhibition; actives 6.9% (n = 360,000);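 further: plate controls were vehicle for no effect and reference inhibitor for full effect; nearly all actives have a fitted effect of over 55% in size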
Target sequence (P08659 whole entry, looked up): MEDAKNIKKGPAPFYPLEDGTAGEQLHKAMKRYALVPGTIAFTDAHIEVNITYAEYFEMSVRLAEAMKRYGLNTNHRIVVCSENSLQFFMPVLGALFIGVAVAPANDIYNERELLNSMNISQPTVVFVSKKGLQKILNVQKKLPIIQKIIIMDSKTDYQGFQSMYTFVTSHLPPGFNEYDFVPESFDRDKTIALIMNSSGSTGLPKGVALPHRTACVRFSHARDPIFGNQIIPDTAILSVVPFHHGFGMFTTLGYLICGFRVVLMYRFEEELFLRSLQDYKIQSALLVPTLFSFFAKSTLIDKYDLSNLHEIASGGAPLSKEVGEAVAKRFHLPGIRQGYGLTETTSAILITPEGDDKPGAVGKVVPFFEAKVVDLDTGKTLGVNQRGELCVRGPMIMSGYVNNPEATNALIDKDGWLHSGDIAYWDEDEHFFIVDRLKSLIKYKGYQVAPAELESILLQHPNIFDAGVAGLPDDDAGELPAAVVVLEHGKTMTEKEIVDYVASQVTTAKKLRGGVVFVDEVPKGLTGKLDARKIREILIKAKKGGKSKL
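Purified P. pyralis luciferase (10nM final) with 10uM D-luciferin and 10uM ATP (Km levels) in 50mM Tris acetate pH 7.5, 10mM Mg acetate, 0.01% Tween-20, 0.05% BSA; qHTS 6-point titration, ~60 µM downward; luminescence read.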
NPC1 prom act – activates the NPC1 promoter; Huh7 NPC1 promoter luciferase reporter, 24 h; actives 2.4% (n = 320,000); Potency, µM (doses to about 9.22 µM), for inactives: top-dose activation, hits mostly activators; further: % of control where 0% means no effect; nearly all actives have a fitted effect of over 60% in size
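Huh7 cells stably carrying NPC1 promoter–luciferase, plated in Opti-MEM with 10% FBS for 2 h, were exposed to compound in DMSO for 24 h at 37 °C; luciferase reagent was added for 10 min and luminescence read.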
ELG1 Luc conf – inhibits ELG1-dependent DNA repair in HEK293T cells, confirmed. shares compounds with ELG1 repair inh. HEK293T ELG1-luciferase levels, luminescence; cells co-treated with 5-fluorouridine. Potency, µM (titrated, usually from 46.1 µM), for inactives: at the highest dose activity change, negative = inhibition, actives largely listed as inhibitors. actives 68% (n = 670); further: on the % scale 0 is the no-effect control and ±100 the full control effect; nearly all actives have a fitted effect of over 55% in size
ELG1 MMS Luc – MMS-stimulated human ELG1 repair inhibition, confirmed; shares compounds with ELG1 repair inh; HEK293T luciferase-tagged ELG1 level, MMS stimulated; Potency, µM (titrated, usually from 46.1 µM), for inactives: at the highest dose activity change, negative = inhibition, hits mostly inhibitors; actives 53% (n = 670); further: on the % scale 0 is the no-effect control and ±100 the full control effect; nearly all actives have a fitted effect of over 60% in size
ELG1 5FU viab – confirmation of ELG1 repair inhibitors: viability with 5FU. shares compounds with ELG1 repair inh. cell viability with 5-FU, ELG1-dependent repair. Potency, µM (series often up to 46.1 µM), without a hit: at the top dose activity change, negative = viability loss, most hits filed as cytotoxic. 670 tested, under 10 active. AID 624250;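 further: ELG1-luc HEK293T cells cotreated with 5-fluorouridine at 10 µM final; viability measured 16 h after compound addition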
ELG1 MMS cell – confirmation of ELG1 repair inhibitors: viability with MMS; Cell viability with MMS, ELG1-dependent DNA repair; AID 624251; actives 33% (n = 670); shares compounds with ELG1 repair inh; Potency, µM (series often up to 46.1 µM), inactives show top-dose activity change, negative = viability loss, most hits filed as cytotoxic;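 further: ELG1-luc HEK293T cells co-treated with 10 µM MMS; viability read 16 h after compound addition; on the % scale 0 is the no-effect control and ±100 the full control effect; nearly all actives have a fitted effect of over 60% in size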
Cell viab unstim – unstimulated viability counter-screen for ELG1 repair hits | shares compounds with ELG1 repair inh | cell viability counter-screen, unstimulated, luminescence | Potency, µM (series often up to 45.9 µM), inactives show at the top dose activity change, negative = loss of viability, most hits filed as cytotoxic | actives 8% (n = 900);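 further: compound exposure lasted 16 hours before reading; on the % scale 0 is the no-effect control and ±100 the full control effect; nearly all actives have a fitted effect of over 55% in size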
The depositor's hits bear a star; ? = inconclusive; . = no result given; [ ] = dose if it differs, or a comment. The call rests on the fitted dose curve; in most records, active means well fitted curve in the direction sought with a large enough effect; inconclusive means small, poorly fitted or top-dose-only effect, or another doubt; inactive means no such curve, though single readings can be large; an effect the other way counts as inactive or inconclusive. Potency means the concentration at half of the fitted maximal effect.

SMILES	SMN2 splice up	ELG1 genotox	Rab9 promoter act	ELG1 repair inh	FLuc counter	NPC1 prom act	ELG1 Luc conf	ELG1 MMS Luc	ELG1 5FU viab	ELG1 MMS cell	Cell viab unstim
N#Cc1ccsc1NC(=O)CSc1nncs1	.	?	.	?	.	.	.	.	.	.	-16%
O=C(Nc1ccc(Cl)cc1)c1nc[nH]c1C(=O)NCCCCNC(=O)c1[nH]cnc1C(=O)Nc1ccc(Cl)cc1	.	-10%	.	2.9µM*	.	.	2.5µM*	11µM*	-4%	25µM*	?
Cc1ccc(S(=O)(=O)N2CCCCC2)cc1NC(=O)CNc1ccc(C(F)(F)F)cc1	.	16%	-3%	3.7µM*	-17%	-3%	?	31µM*	-3%	28µM*	?
CCC(C)N(CC(=O)Nc1cccc(C)c1C)C(=O)CCl (configuration not stated)	-71%	-22%	-42%	4.6µM*	1%	-46%	14µM*	1.6µM*	?	7.1µM*	28µM*
COc1ccc2[nH]c(=O)c(CN(Cc3cccs3)C(=S)Nc3ccccc3)cc2c1	-2%[1.84 µM]	-6%	1%	?	4%	-6%	.	.	.	.	.
COc1ccccc1C(=O)OCc1cc(=O)n2nc(C(C)C)sc2n1	.	.	.	.	-16%	.	.	.	.	.	.

Screens: PubChem, National Center for Advancing Translational Sciences (NCATS)
